# Shiga toxin inh: Shiga toxin inhibition; Vero cells, Shiga toxin protein synthesis inhibition reporter; inhibition, % at 38.7 µM; actives 9.2% (n = 290,000); in the data active = inhibition mostly above about 28%, no sharp cut-off; inactive = mostly below about 43%; note: 0% is about no effect
# LmPK inh: blocks Leishmania mexicana pyruvate kinase activity; purified LmPK, Kinase-Glo ATP luminescence, 1 h; Q27686; Potency, µM (doses to about 57.5 µM), for the others: top-dose activity change, negative = inhibition, hits mostly inhibitors; AID 1721; actives 0.37% (n = 290,000); active = well fitted curve in the direction sought with a large enough effect; inconclusive = small, poorly fitted or top-dose-only effect, or another doubt; inactive = no such curve, though single readings can be large; an effect the other way counts as inactive or inconclusive; note: potency is the fitted concentration of half-maximal effect; % is set by controls: 0 for no effect and ±100 for the full control effect
# Target sequence (Q27686 whole entry, looked up): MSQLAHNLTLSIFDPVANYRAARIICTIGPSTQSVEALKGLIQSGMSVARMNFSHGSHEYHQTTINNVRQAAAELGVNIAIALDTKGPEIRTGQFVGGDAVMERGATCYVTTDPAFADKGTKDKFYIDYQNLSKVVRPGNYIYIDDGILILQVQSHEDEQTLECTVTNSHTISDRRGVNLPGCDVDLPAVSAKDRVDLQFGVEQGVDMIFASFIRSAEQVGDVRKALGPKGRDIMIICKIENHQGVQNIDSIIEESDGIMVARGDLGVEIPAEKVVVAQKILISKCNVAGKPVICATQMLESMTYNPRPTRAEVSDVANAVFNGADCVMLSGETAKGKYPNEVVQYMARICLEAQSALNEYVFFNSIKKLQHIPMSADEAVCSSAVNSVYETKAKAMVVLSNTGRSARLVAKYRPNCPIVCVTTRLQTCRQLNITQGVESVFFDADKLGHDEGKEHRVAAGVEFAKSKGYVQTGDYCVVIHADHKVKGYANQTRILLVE
#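 Purified LmPK (0.1 nM) with 0.5 mM PEP and 0.1 mM ADP in imidazole buffer pH 7.2 with MgCl2/KCl, 1 h at room temperature. ATP formed was read by luciferase luminescence and normalized to no-enzyme and uninhibited controls.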
# CHX counter-1: counter-screen for Shiga toxin inhibitors: cycloheximide protein synthesis inhibition; actives 12% (n = 300,000); max response, %; cell reporter, cycloheximide protein synthesis inhibition counterscreen; in the data active = max response mostly above about 13%, no sharp cut-off; inactive = mostly below about 14%; note: read at 38.3 µM for the half of the compounds with a filed dose; 0% is about no effect
# NS1 inh: inhibitors of influenza NS1 protein function; actives 0.4% (n = 270,000); Potency, µM (doses to about 46.1 µM), for the others: at the highest dose activity, positive = more growth; note: potency is the fitted concentration of half-maximal effect; actives are rising curves; nearly all actives have a fitted effect of over 50% in size
#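 Recovery from NS1-induced slow growth read by OD600 in budding yeast switched to galactose assay medium (pH 6.0, -URA) at 1:100 dilution. Compound 23 nl per well; the matching strain lacking NS1 serves as control.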
# Giardia FBPA inh: inhibitors of Giardia lamblia fructose-1,6-bisphosphate aldolase. AID 2451. A8B2U2. purified Giardia FBPA. actives 0.71% (n = 290,000). Potency, µM (highest dose often 59.6 µM), for inactives: at the top dose activity, negative = inhibition, most hits filed as inhibitors; active = well fitted curve in the direction sought with a large enough effect; inconclusive = small, poorly fitted or top-dose-only effect, or another doubt; inactive = no such curve, though single readings can be large; an effect the other way counts as inactive or inconclusive; note: potency is the fitted concentration of half-maximal effect; % is set by controls: 0 for no effect and ±100 for the full control effect; nearly all actives have a fitted effect of over 55% in size
#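 Giardia FBPA (40 nM reagent) was preincubated 10 min at RT with compound (up to 57.5 uM final), then substrate plus GAPDH/TPI/NAD/arsenate coupling system with diaphorase/resazurin was added; resorufin fluorescence (525/598 nm) was read after 20 min.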
# CHX counter-2: protein synthesis counter-screen activity for Shiga toxin hits. actives 3% (n = 510). shares compounds with Shiga toxin inh. Cycloheximide counterscreen, protein synthesis reporter, Shiga toxin assay. AID 2318. Potency, µM (doses to about 38.3 µM), without a hit: top-dose activity (activation), hits mostly activators; note: potency is the fitted concentration of half-maximal effect; 0% is about no effect
# The depositor's hits bear a star; i = inactive; u = inconclusive; x = not tested or not shown; [ ] = another dose, or the depositor's remark. An excerpt weighted towards active compounds, which were near 14% of everything screened. Unless noted, calls come from the whole dose curve.
SMILES,Shiga toxin inh,LmPK inh,CHX counter-1,NS1 inh,Giardia FBPA inh,CHX counter-2
CCCn1c(-c2ccc(F)cc2)nc2c(NCCCCN(CC)CC)nc(C)nc21,x,x,x,x,-3%,x
CC(C)C1=C[C@@]23CC[C@@H]4[C@](C)(CCC[C@@]4(C)C(=O)O)[C@@H]2C[C@@H]1[C@@H](C(=O)O)[C@@H]3C(=O)O,x,x,x,-6%,x,x
CC(c1ccco1)N(C(=O)c1cc(Cl)cc(Cl)c1)c1ccccn1 (centres undefined),24*,-2%,1,-20%,8%,-1%
CC(C)=NOCc1ccc(-c2cc(-c3ccccc3)no2)cc1,x,x,x,x,1%[12.9 µM],x
CSc1ccc(/C=C/C(=O)N2CCN(c3ccccn3)CC2)cc1,32*,-8%,12,-3%,x,-2%
CCc1ccc2nc3sc(C(=O)O)cc3cc2c1,19,15%,-5,7%,-5%,x
CC(=O)Nc1ccc(N2N=C(C)C(N=Nc3ccccc3)C2=O)cc1 (centres undefined),53*,2%,-2,-5%,-19%,u
Cc1cc(C(=O)COC(=O)c2cccn2C)c(C)n1Cc1ccco1,50*,-18%,10,x,-4%,0.71µM*
COc1ccc(C2=CC(c3ccc(C)cc3)n3nnnc3N2)cc1 (centres undefined),69*,-5%,-2,-14%,-19%,4%
Cc1ccc(-c2nnc(SCC(=O)NC3CCCC3)n2C)cc1,69*,3%,-2,1%,-1%,-1%
Cc1c(Cl)c(S(N)(=O)=O)cc(S(N)(=O)=O)c1NC(=O)c1ccc(Cl)cc1,x,x,x,-3%,x,x
O=C(O)CCC(O)=C1S(=O)(=O)OCCOS1(=O)=O,x,x,x,-3%,x,x
O=C(OCc1nc2ccccc2s1)c1cccc(N2C(=O)CCC2=O)c1,58*,-7%[11.5 µM],7,x,-7%,2%
COc1ccc([C@]23Cc4cc(C#N)ccc4C(O2)c2c(cc(C)n(-c4ccccc4)c2=O)O3)cc1,i,2%[11.5 µM],-3,25%,-13%[12.9 µM],x
O=C(c1ccco1)N1CCN(C(=O)c2cc(-c3ccccn3)nc3ccc(Cl)cc23)CC1,32*,4%,5,-3%,-30%,-1%
CCC(C)NC(=O)C1CC(=O)N(CCc2ccc(F)cc2)C1 (centres undefined),-13,2%,-1,16%,16%,x
CC(=O)Nc1cccc(NC(=O)Nc2cccc3ccccc23)c1,-24,-8%,10,-8%,x,x
COc1ccc(NC(=O)c2cc(C)on2)cc1OC,28*,-13%,-1,-2%,-1%,9%
COc1ccc(-c2cc(-c3ccccc3O)[nH]n2)cc1OC,81*,-5%,15,-10%,14%,2.5µM*
O=c1cnc2cnc(N3CCNCC3)nc2n1CCc1ccccc1,x,x,x,x,0%,x
COc1cc(/C=C(\C#N)c2nc3ccccc3[nH]2)cc(OC)c1O,64*,0%,9,-3%,-14%,u
CCOC(=O)c1nn(-c2c(C)n(C)n(-c3ccccc3)c2=O)cc1O,-17,0%,-4,3%,-1%,x
COc1ccc(NC(=O)CN2CCN(c3nc(-c4ccc(F)cc4)cs3)CC2)c(OC)c1,36*,3%,-3,17%,-1%,-2%
Fc1cccc(NC(=S)Nc2cccnc2)c1,-4,-5%,6,-2%,-15%,x
CCn1c(SCC(=O)NCc2ccco2)nc2c1c(=O)n(C)c(=O)n2C,68*,-1%,-2,-7%,1%,-1%
CC(=O)c1ccc(-c2cccc([C@H]3[C@@H]4C=CC[C@@H](C)[C@@H]4C(=O)N3Cc3ccccc3)c2)cc1,36*,x,18,x,-9%,-1%
O=C(O)CCn1c(=S)oc2ccccc21,-4,-1%,-4,5%,6%,x
Cc1ccc(S(=O)(=O)CCN2C=CC(C(F)(F)F)=NCC2)cc1,6,3%,1,7%,-1%,x
O=C(c1ccccn1)c1ccc2ccccc2n1,56*,0%,10,2%,-1%,-1%

# Screening data: PubChem, National Center for Advancing Translational Sciences (NCATS)
